High-throughput results as filed in PubChem BioAssay.
TGFb inhibitor: TGF-b pathway inhibition; HepG2 CAGA-GFP TGF-b/SMAD3 reporter, GFP fluorescence, 18 h; TGF-beta stimulated, 500 pg/mL final; Potency, µM (top dose mostly 46.1 µM), usual class: inhibitors; hit rate 1.2% among 410,000; further: nearly all actives have a fitted effect of over 65% in size
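HEPG2 CAGA-GFP cells (1000/well, DMEM with 1% FBS) were pre-incubated 2 h at 37 degrees C, given compound by pin tool, then stimulated with TGF-beta at 500 pg/mL final for 18 h before per-cell GFP fluorescence imaging.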
HepG2 viability: kills HepG2 cells in TGF-b inhibitor counter-screen | Potency, µM (doses to about 46.1 µM), hits mostly cytotoxic | HepG2 CAGA-GFP viability, ATP luminescence, 18 h | hit rate 0.76% among 410,000
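HepG2 CAGA-GFP cells (1000/well, DMEM with 1% FBS) received compound, then TGF-beta at 500 pg/mL final, and were incubated 18 hours at 37 degrees C. Viability was read by CellTiter-Glo luminescence. Media-only wells were set as complete cell-killing and DMSO as no toxicity.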
VP16 counter: inhibits Gal4-VP16 luciferase reporter, ROR gamma counter-screen. Drosophila S2 Gal4-VP16 UAS-luciferase, luminescence, 20 h. hit rate 3.5% among 310,000. Potency, µM (series often up to 53.6 µM), most hits filed as inhibitors;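 further: Gal4-VP16 expression switched on by copper sulfate through the metallothionein promoter; nearly all actives have a fitted effect of over 50% in size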
ATXN2 expr inh: inhibitors of ATXN2 expression. HEK-293 ATXN2-luciferase reporter, luminescence, 24 h. Potency, µM (series often up to 57 µM), usual class: inhibitors. hit rate 0.72% among 360,000. AID 1745845; further: nearly all actives have a fitted effect of over 55% in size
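qHTS (up to 57 uM final) was run with 24 h compound exposure of reporter cells at 37 °C. Each well was multiplexed: SteadyGlo luminescence measured ATXN2-luciferase expression after a fluorogenic Gly-Phe-AFC viability readout (25 uM final).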
ATXN viability: reduces viability in counter-screen for ATXN expression inhibitors. Potency, µM (highest dose often 56.7 µM), most hits filed as cytotoxic. hit rate 0.49% among 400,000. S2 cells (HEK-293 line with an ATXN2-luciferase reporter) viability, CellTiter-Fluor protease fluorescence, 24 h; further: nearly all actives have a fitted effect of over 40% in size
RORg inh: blocks mouse ROR gamma transcriptional activity | Drosophila S2 Gal4-RORgamma UAS-luciferase reporter, 20 h | Potency, µM (highest dose often 53.6 µM), usual class: inhibitors | hit rate 5.4% among 310,000 | P51450; further: nearly all actives have a fitted effect of over 60% in size
Target sequence (P51450 whole entry, looked up, the tested form may be a part): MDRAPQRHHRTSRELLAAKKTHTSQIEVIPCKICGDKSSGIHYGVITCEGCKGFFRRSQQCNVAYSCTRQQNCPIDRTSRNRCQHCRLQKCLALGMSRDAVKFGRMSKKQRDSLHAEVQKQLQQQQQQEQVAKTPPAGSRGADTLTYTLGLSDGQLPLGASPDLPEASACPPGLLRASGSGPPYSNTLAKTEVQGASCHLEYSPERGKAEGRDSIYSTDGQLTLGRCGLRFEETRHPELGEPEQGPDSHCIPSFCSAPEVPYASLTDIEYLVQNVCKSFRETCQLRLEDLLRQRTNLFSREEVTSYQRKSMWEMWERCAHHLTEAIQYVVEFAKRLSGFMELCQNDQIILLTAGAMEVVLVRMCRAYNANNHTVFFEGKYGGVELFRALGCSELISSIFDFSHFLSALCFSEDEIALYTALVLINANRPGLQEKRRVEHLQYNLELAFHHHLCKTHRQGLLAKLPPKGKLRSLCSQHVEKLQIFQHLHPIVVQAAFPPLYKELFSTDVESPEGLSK
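Read-out: Photinus luciferase luminescence; inhibitors lower reporter signal. Insect Schneider cells with Gal4-ROR gamma fusion under metallothionein promoter, UAS reporter; 700 uM final copper sulfate induction, 20 hr, ambient temperature.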
Each line names hits and unclear results; the compound was inactive in the other large screens; ! = a repeat was not active. This is a sample that favours compounds with a hit; in the whole collection about 6.3% have one here. The call rests on the fitted dose curve; in most records, active means well fitted curve in the direction sought with a large enough effect; inconclusive means small, poorly fitted or top-dose-only effect, or another doubt; inactive means no such curve, though single readings can be large; an effect the other way counts as inactive or inconclusive.

C/C(=N\NC(=O)c1cccc(F)c1)c1ccc(Br)s1	VP16 counter 1.26µM, ATXN viability inconclusive, RORg inh 0.794µM
COc1cc(/C=C2/C(=N)N3C=CSC3=NC2=O)ccc1OCCCOc1c(C)cccc1C	VP16 counter inconclusive, RORg inh 11.2µM
CC12CCC3C(CCC4CC(O)CCC43C)C1CC(O)C2 (centres undefined)	none (no result: VP16 counter, RORg inh)
CCn1c(CSCc2ccccc2)n[nH]c1=S	VP16 counter inconclusive, RORg inh 4µM
CCc1nnc(NC(=O)c2cccc(OC)c2)s1	none
CCOC(=O)C(Cc1ccc(NC(C)=O)cc1)N1C(=O)c2ccccc2C1=O (centres undefined)	none (no result: VP16 counter, RORg inh)
O=C(/C=C/c1cccs1)c1ccc(N2CCOCC2)cc1	VP16 counter 14µM, ATXN viability inconclusive, RORg inh 7.9µM (no result: ATXN2 expr inh)
Cc1ccnc(SCC(=O)Nc2sc3c(c2C#N)CCCC3)n1	VP16 counter 7.1µM, RORg inh inconclusive
CC(C)CC(=O)NC(=S)Nc1ccc(N2CCOCC2)cc1	TGFb inhibitor inconclusive, VP16 counter inconclusive, RORg inh 28µM (no result: ATXN2 expr inh)
CC(=NNc1nc2ccccc2s1)c1ccncn1	TGFb inhibitor inconclusive, ATXN2 expr inh inconclusive (no result: VP16 counter, ATXN viability, RORg inh)
COc1ccc([C@H]2c3cc(OC)c(OC)cc3C[C@@H](C)[C@@H]2C)cc1OC	none (no result: TGFb inhibitor, HepG2 viability, ATXN2 expr inh, ATXN viability)
Cc1ccc(C)c(NC(=O)c2nc(-c3ccccc3)n(-c3ccccc3)n2)c1	TGFb inhibitor inconclusive, RORg inh inconclusive
CC(=O)N1CCN(C(=S)NC(=O)c2c(-c3ccccc3Cl)noc2C)CC1	VP16 counter 5µM, RORg inh 1.6µM
Clc1ccc(C2=CC(c3ccco3)n3ncnc3N2)cc1 (centres undefined)	RORg inh inconclusive (no result: ATXN viability)
Cc1cccc(NC(=S)NCCN2CCOCC2)c1	VP16 counter inconclusive, ATXN viability inconclusive, RORg inh inconclusive
O=c1[nH]c2ccc(Cl)cc2c(-c2ccccc2)c1[N+](=O)[O-]	TGFb inhibitor inconclusive, RORg inh 1.3µM
CC(=O)Nc1ccc(S(=O)(=O)Nc2ccc3c(c2)OCCO3)cc1Cl	VP16 counter 12.6µM, RORg inh inconclusive
Cc1nc2ccccn2c1C(=O)NCCCN1CCOCC1	none (no result: VP16 counter)
CC(=O)Nc1cccc(-c2ccnc3c2CC(C(=O)Nc2ccc(C(C)C)cc2)O3)c1 (centres undefined)	ATXN2 expr inh inconclusive, ATXN viability inconclusive (no result: VP16 counter, RORg inh)
N/C(=N\OC(=O)c1cccc2ccccc12)c1ccccn1	ATXN viability inconclusive, RORg inh inconclusive
Cc1cccc(NS(=O)(=O)c2ccc(NC(=O)CN(c3cc([N+](=O)[O-])ccc3C)S(C)(=O)=O)cc2)c1	TGFb inhibitor 16µM, VP16 counter inconclusive, ATXN2 expr inh inconclusive, ATXN viability inconclusive
NC(N)=NS(=O)(=O)c1ccc(N/C=C/C(=O)c2ccc(Cl)c(Cl)c2)cc1	none
COc1ccc(CN2CCN(C(C)=O)CC2)cc1OC1CCN(C(=O)c2ccc3[nH]c(C)c(C)c3c2)CC1	none (no result: TGFb inhibitor, HepG2 viability, VP16 counter, ATXN2 expr inh, RORg inh)
Cc1[nH]nc2c1-c1nc3ccccc3nc1C(C)(C)C2	VP16 counter 3.2µM, RORg inh 4µM
CC1CCc2c(sc(NC(=O)CSc3ncn[nH]3)c2C#N)C1 (centres undefined)	VP16 counter 0.079µM, ATXN2 expr inh 0.34µM, RORg inh 0.32µM
CCN1C(=S)N[C@@H](c2cccs2)C(C(=O)OC)=C1C	VP16 counter 20µM, RORg inh 3.98µM
O=C(CSc1cccc2cccnc12)Nc1cccc(S(=O)(=O)N2CCOCC2)c1	none
CCN(CC)c1ccc(/C=N/NC(=O)C(O)c2ccccc2)cc1 (centres undefined)	none
COc1ccc(/C=C/C(=O)NC(=S)NNC(=O)c2cccs2)cc1	VP16 counter 22µM, RORg inh 2µM
CCCc1c(C(=O)N/N=C/c2cccs2)nnn1-c1nonc1N	VP16 counter 6.3µM, RORg inh inconclusive
CCCCOC(=O)c1cccc(NC(=O)/C=C/c2ccccc2Cl)c1	TGFb inhibitor inconclusive (no result: VP16 counter, ATXN2 expr inh, ATXN viability, RORg inh)
CC(C)N(Cc1cn(C)nc1-c1cccc(Cl)c1)Cc1nccn1C	VP16 counter inconclusive, ATXN2 expr inh inconclusive, ATXN viability inconclusive, RORg inh 7.94µM
Cc1ccnc(Nc2nc3ccccc3o2)n1	VP16 counter 7.9µM, ATXN2 expr inh inconclusive, RORg inh 4.5µM
Nc1ccc(/C=C/c2ccc3cccnc3c2)cc1	none (no result: VP16 counter, ATXN2 expr inh, ATXN viability, RORg inh)
O=C(CCNS(=O)(=O)c1ccc2c(c1)CCN2C(=O)C1CC1)N1CCN(c2ccc(F)cc2)CC1	TGFb inhibitor inconclusive (no result: VP16 counter, RORg inh)
S=C(NNc1cccc(Cl)c1)NC1CCCCC1	TGFb inhibitor inconclusive, VP16 counter 1.4µM, RORg inh 0.32µM
Cc1noc(C)c1CSc1nc2ccccc2n1CCc1ccccc1	TGFb inhibitor inconclusive, VP16 counter inconclusive, RORg inh 7.1µM
O=C(CS(=O)(=O)c1ccccc1)Nc1nnc(-c2cccs2)o1	none (no result: VP16 counter, RORg inh)
Cc1ccccc1NC(=S)NNC(=O)c1ccncc1	RORg inh 10µM
S=C(NCCCc1cnc[nH]1)NCCCN(CCc1ccc(Cl)cc1)c1ccc(Br)cn1	TGFb inhibitor inconclusive, HepG2 viability 10µM (no result: VP16 counter, ATXN2 expr inh, ATXN viability, RORg inh)
